Settings in all cases: concentration: 1 μM, replicates: in singlicate; n = 1
Assay [1] has as its system RPS6KA5(Kin.Dom.2-C-terminal).
For assay [2], the system named is T1, RSK1(Kin.Dom.1-N-terminal).
T1 construct: gene RPS6KA1

In assay [3] the test system is T2, RSK1(Kin.Dom.2-C-terminal).
T2 construct: gene RPS6KA1

Assay [4] deals with T3, RSK2(Kin.Dom.1-N-terminal).
T3 construct: gene RPS6KA3

The test system of assay [5] is T4, RSK2(Kin.Dom.2-C-terminal).
T4 construct: gene RPS6KA3

Assay [6] has as its system T5, RSK3(Kin.Dom.1-N-terminal).
T5 construct: gene RPS6KA2

Assay [7] relates to T6, RSK3(Kin.Dom.2-C-terminal).
T6 construct: gene RPS6KA2

For assay [8], the system named is T7, RSK4(Kin.Dom.1-N-terminal).
T7 construct: gene RPS6KA6

Assay [9] concerns T8, RSK4(Kin.Dom.2-C-terminal).
T8 construct: gene RPS6KA6

Assay [10] has as its system S6K1.
The subject of assay [11] is SBK1.
For assay [12], the system named is SGK2.
The subject of assay [13] is SGK3.
Assay [14] relates to SGK.
The subject of assay [15] is SIK2.
For assay [16], the system named is SIK.
In assay [17] the test system is SLK.
The test system of assay [18] is T9, SNARK.
T9 construct: gene NUAK2

The test system of assay [19] is SNRK.
The subject of assay [20] is SRC.

Each structure is given as a SMILES string.
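Further: KINOMEscan kinase panel screen.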

Regarding `Nc1nc(-c2ccc3c(N)n[nH]c3c2)cc(N2CCC[C@@H](C(=O)Nc3ccccc3)C2)n1.O=C(O)C(F)(F)F.O=C(O)C(F)(F)F` [GSK2288359], the “%Inh” value in assay [1] came out at 6%; in assay [2], 20%; in assay [3], 13%; in assay [4], 0%; in assay [5], 0%; in assay [6], 7%. The “%Inh” value in [7] is 0%; in assay [8] it was 0%; in [9], 5%; in [10], 0%; in assay [11], 0%; in assay [12] it was 0%. The “%Inh” value is reported as 8% in [13]; 0% in assay [14]; 0% in [15]; 0% in assay [16]; 0% in assay [17]; 21% in [18]. In addition, the “%Inh” value in [19] and in assay [20] was 0% in each case.

Regarding `COc1ccc(Nc2nccc(N3CCC(NC(=O)c4cccc(NC(C)=O)c4)C3)n2)cc1` (centres unmarked) [GSK1379732], the “%Inh” value in assay [1] is 20%; in assay [2], 0%; in assay [3], 0%; in assay [4] it was 0%; in [5], 16%; in assay [6] it was 23%. Besides, the “%Inh” value in assay [7] was found to be 6%; in assay [8], 0%; in assay [9], 27%; in [10] it was 0%; in assay [11], 21%; in assay [12], 3%. Besides, the “%Inh” value in assay [13] is given as 3%; in assay [14], 15%; in assay [15] it was 0%; in assay [16], 0%; in assay [17], 6%; in assay [18], 3%. For the same molecule, the “%Inh” value in assay [19] and in assay [20] was 0% in each case.

For `CN1CCC(n2cnc(-c3ccc(F)cc3)c2-c2ccnc(NC3CCNCC3)n2)CC1` [SB-229482], the “%Inh” value was determined as 0% in [1]; 17% in assay [2]; 23% in assay [3]; 9% in assay [4]; 43% in assay [5]; 18% in [6]. Besides, the “%Inh” value in assay [7] is on record as 30%; in assay [8] it was 0%; in [9] it was 51%; in assay [10] it was 25%; in assay [11], 0%; in assay [12], 87%. The “%Inh” value in [13] is 0%; in assay [14], 0%; in assay [15], 0%; in assay [16], 12%; in assay [17], 0%; in assay [18], 0%. Also, the figures for the “%Inh” value in assay [19] and in assay [20] were 1% and 0%, respectively.

With `Cl.O=S(=O)(c1cccc(F)c1)c1ccc(Nc2ncnc3cc(Br)sc23)cc1Cl` [GSK306886], the “%Inh” value in assay [1] is 4%; in assay [2], 17%; in assay [3], 17%; in assay [4], 0%; in [5] it was 0%; in assay [6], 0%. In addition, the “%Inh” value in assay [7] is recorded as 31%; in assay [8] it was 0%; in assay [9], 14%; in [10], 0%; in [11], 0%; in assay [12] it was 0%. In addition, the “%Inh” value in assay [13] came out at 6%; in [14], 0%; in [15] it was 0%; in assay [16], 0%; in [17] it was 8%; in assay [18], 14%. Moreover, the “%Inh” value in [19] and in assay [20] was 0% in each case.

On to `Oc1ccc2ncnc(Nc3ccc(OCc4ccccc4)cc3)c2c1` [GI262866], for which the “%Inh” value in assay [1] is on record as 0%; in assay [2], 0%; in [3] it was 0%; in assay [4] it was 0%; in assay [5], 0%; in assay [6], 5%. The “%Inh” value worked out at 0% in assay [7]; 0% in assay [8]; 0% in assay [9]; 0% in assay [10]; 5% in [11]; 0% in assay [12]. The “%Inh” value amounted to 0% in assay [13]; 6% in [14]; 0% in assay [15]; 0% in assay [16]; 1% in assay [17]; 0% in [18]. The “%Inh” value in assay [19] and in [20] was 0% in each case.

For `CCCc1ccc(S(=O)(=O)NC2CCN(c3ccnc(Nc4ccc(OC)cc4)n3)C2)cc1` (centres unmarked) [GSK1379737], the “%Inh” value is recorded as 7% in [1]; 0% in assay [2]; 0% in assay [3]; 2% in assay [4]; 13% in [5]; 0% in assay [6]. Also, the “%Inh” value in assay [7] was 0%; in assay [8] it was 0%; in assay [9], 0%; in assay [10], 16%; in assay [11], 100%; in assay [12], 6%. Besides, the “%Inh” value in [13] came out at 0%; in assay [14], 0%; in assay [15] it was 0%; in assay [16] it was 0%; in assay [17], 15%; in [18], 0%. Further, the “%Inh” value in [19] and in [20] was 0% in each case.

Consider `O=C(CCO)NCCn1ccc2ncnc(Nc3ccc(Oc4cccc(C(F)(F)F)c4)c(Cl)c3)c21`, for which the “%Inh” value came out at 0% in assay [1]; 0% in assay [2]; 0% in assay [3]; 0% in [4]; 0% in [5]; 3% in [6]. Also, the “%Inh” value in assay [7] came to 4%; in assay [8], 0%; in [9], 0%; in assay [10], 0%; in assay [11], 0%; in assay [12], 0%. The “%Inh” value in [13] stood at 0%; in assay [14], 0%; in [15], 16%; in [16], 10%; in [17], 37%; in assay [18], 0%. Moreover, the “%Inh” value in [19] and in assay [20] was 0% throughout.

For the molecule `CSc1ccc(NC2=C(c3ccccc3Cl)C(=O)NC2=O)cc1` [SB-342411], the “%Inh” value in assay [1] is 1%; in assay [2] it was 6%; in [3], 15%; in assay [4] it was 0%; in assay [5], 0%; in assay [6], 1%. Besides, the “%Inh” value turned out to be 0% in [7]; 0% in [8]; 0% in assay [9]; 1% in assay [10]; 1% in [11]; 0% in [12]. The “%Inh” value in assay [13] turned out to be 14%; in [14] it was 0%; in assay [15], 5%; in assay [16], 0%; in assay [17], 98.7%; in assay [18], 19%. Further, the “%Inh” value in assay [19] amounted to 0%; in assay [20], 38%.

Consider `Fc1cccc(COc2ccc(Nc3ncnc4cc[nH]c34)cc2Cl)c1`, for which the “%Inh” value came out at 0% in assay [1]; 12% in assay [2]; 23% in [3]; 15% in assay [4]; 0% in [5]; 8% in [6]. Further, the “%Inh” value in assay [7] turned out to be 26%; in assay [8], 20%; in assay [9], 29%; in [10], 21%; in assay [11] it was 52%; in assay [12], 26%. In addition, the “%Inh” value in assay [13] was determined as 40%; in assay [14], 23%; in assay [15] it was 0%; in assay [16], 15%; in [17], 34%; in assay [18], 36%. For the same molecule, the results for the “%Inh” value in assay [19] and in assay [20] were 21% and 16%, respectively.

Regarding `Cc1cccc(-c2nc(Nc3ccc4[nH]nnc4c3)c3ccccc3n2)n1` [GW867587], the “%Inh” value in [1] is on record as 0%; in assay [2], 0%; in assay [3], 16%; in assay [4] it was 12%; in assay [5], 0%; in assay [6], 0%. The “%Inh” value in assay [7] turned out to be 12%; in assay [8], 0%; in assay [9] it was 0%; in assay [10] it was 0%; in assay [11] it was 0%; in [12], 0%. Also, the “%Inh” value in assay [13], in assay [14], in [15], in assay [16], in assay [17] and in [18] was 0% in each case. Also, the “%Inh” value turned out to be 0% in [19] and 26% in assay [20].

The values above are taken from article PMC5540273 (PLoS ONE, 2017).
